PubChem BioAssay (NCATS)
Inconclusive results are not listed. Activity calls are given as the source filed them. Calls follow the shape of the dose curve; as a rule, active = well fitted cell-killing curve with a large enough effect; inconclusive = small, poorly fitted or top-dose-only effect, or effect the other way; inactive = no such curve, though single readings can be large or run the other way. Starred links: 1 amine or outer side, 2 acyl side, 3 side chain; linkers in the order of their positions; H or OH if unused. Positions of bridges follow the written chain, without caps; N, C: chain ends. Non-standard residues stand in square brackets, D forms with d. Residues, ends and D or L forms follow the SMILES beside them. Chains are numbered I, II in the order given. ξ: configuration not given here. *: point of attachment. Actinocin(9to1) = Cc1c2oc3c(C)ccc(C(=O)[*:1])c3nc-2c(C(=O)[*:2])c(N)c1=O; Octanoyl(6-Me) = CCC(C)CCCCC(=O)*; ξThr(3R) = C[C@@H](O)C(N)C(=O)O; NMeV = CN[CH](C(=O)O)C(C)C; dDab = NCC[C@@H](N)C(=O)O; Dab = NCC[C@H](N)C(=O)O; Cbz = O=C(OCc1ccccc1)*; Sar = CNCC(=O)O

Test: Quantitative High-Throughput drug screen in 47 multiple myeloma cell lines against the NCATS MIPE library collection: MOLP8_DSMZ cell viability assay (AID 1918977); also: nearly all actives have a fitted effect of over 45% in size
Details: MOLP8 myeloma viability, CellTiter-Glo ATP luminescence, 48 h; series mostly up to 45.8 µM
Source text: PI: Beverly A. Mock Ph.D.
Laboratory of Cancer Biology and Genetics,
Center for Cancer Research, National Cancer Institute,
National Institute of Health, Bethesda, Maryland
Drug resistance and disease progression are common in multiple myeloma (MM) patients, underscoring the need for new therapeutic combinations. […] We hypothesized that effective combinations would reduce MYC expression and enhance p16 activity. […] These preclinical data identify potentially useful drug combinations for evaluation in drug-resistant MM and reveal potential mechanisms of combined drug sensitivity.
Described herein is the primary MIPE qHTS used to cherrypick compounds. Validated compounds were then further tested for potential synergistic activiy.
[1] Peat TJ, Gaikwad SM, Dubois W, Gyabaah-Kessie N, Zhang S, Gorjifard S, Phyo Z, Andres M, Hughitt VK, Simpson RM, Miller MA, Girvin AT, Taylor A, Williams D, D'Antonio N, Zhang Y, Rajagopalan A, Flietner E, Wilson K, Zhang X, Shinn P, Klumpp-Thomas C, McKnight C, Itkin Z, Chen L, Kazandijian D, Zhang J, Michalowski AM, Simmons JK, Keats J, Thomas CJ, Mock BA. Drug combinations identified by high-throughput screening promote cell cycle transition and upregulate Smad pathways in myeloma. Cancer Lett. 2023 Aug 1;568:216284. doi: 10.1016/j.canlet.2023.216284. Epub 2023 Jun 24. PMID: 37356470; PMCID: PMC10408729.
SEQUENCE No. (e.g., 1, 2, 3, etc.); […] (e.g., Cells, Incubation, Reagent, etc.); VALUE and DESCRIPTION.
1; Cells; 5 uL; white, solid bottom 1536-well Greiner assay plate.
2; Compounds; 23 nL; Kalypsis pin tool (Wako USA) equipped with a 1536-well pin head to transfer to the assay plates.
3; Incubation; 48 hours; 37C incubation.
4; Reagent;5uL; CellTiter Glo (Promega).
5; Detector; 425V; Luminescence; Viewlux PerkinElmer.
NOTES (numbers refer to Sequence numbers above)
1. The cell-based screening methods employed in this study were like those previously published. Briefly, the corresponding myeloma cell lines were screened in 1,536-well plates with 500 cells, 5-uL per well for inhibition of cell viability (assessed by measuring ATP levels with CellTiterGlo).
2. NCATS MIPE 4.0 library of approved and investigational drugs were added using the Kalypsis pin tool. Wells treated with DMSO only for 100% viability and media only for 0% viability were used as controls.
3. The assay plates were covered and incubated for 48 hours in a 37C, 5% CO2 incubator with controlled humidity.
4. After 48 hours, CellTilter-GloTM luminescent substrate mix (Promega) reagent was added to the assay plate and plates we incubated for 5 min at room temperature.
5. Signal was measured as median relative luminescence units on a ViewLux (PerkinElmer) multiplate reader.
[1] Heske CM, Davis MI, Baumgart JT, Wilson K, Gormally MV, Chen L, Zhang X, Ceribelli M, Duveau DY, Guha R, Ferrer M, Arnaldez FI, Ji J, Tran HL, Zhang Y, Mendoza A, Helman LJ, Thomas CJ. Matrix Screen Identifies Synergistic Combination of PARP Inhibitors and Nicotinamide Phosphoribosyltransferase (NAMPT) Inhibitors in Ewing Sarcoma. Clin Cancer Res. 2017 Dec 1;23(23):7301-7311. doi: 10.1158/1078-0432.CCR-17-1121. Epub 2017 Sep 12. PMID: 28899971; PMCID: PMC6636827.
Potency is read from the fitted curve at half-maximal effect.

Compound | Potency
CC(=O)OCC(=O)[C@@]1(O)CC[C@H]2[C@@H]3CCC4=CC(=O)CC[C@]4(C)[C@@H]3C(=O)C[C@@]21C | inactive
CS[C@H]1SC[C@@H]2C(=O)N(C)[C@H](C(C)C)C(=O)OC[C@H](NC(=O)c3cnc4ccccc4n3)C(=O)N[C@H](C)C(=O)N(C)[C@@H]1C(=O)N(C)[C@H](C(C)C)C(=O)OC[C@H](NC(=O)c1cnc3ccccc3n1)C(=O)N[C@H](C)C(=O)N2C | 4.7 nM (active)
COC1=C2C[C@@H](C)C[C@H](OC)[C@@H](O)[C@@H](C)C=C(C)[C@H](OC(N)=O)[C@@H](OC)C=CC=C(C)C(=O)NC(=CC1=O)C2=O | 41.8 nM (active)
Cn1cnc(=N)c2[nH]cnc21 | 41.8 nM (active)
CCNC(=O)c1cc2c(-c3cc(OCCN4CCCC4)c(Cl)cc3Cl)nc(N)nc2s1 | 743 nM (active)
CC[C@H]1OC(=O)[C@H](C)[C@@H](O[C@H]2C[C@@](C)(OC)[C@@H](O)[C@H](C)O2)[C@H](C)[C@@H](O[C@@H]2O[C@@H](C)C[C@H](N(C)C)[C@@H]2O)[C@](C)(O)C[C@@H](C)C(=O)[C@H](C)[C@@H](O)[C@]1(C)O | inactive
CNC(=O)Nc1ccc(-c2nc(N3CC4CCC(C3)O4)c3cnn(C4CCC5(CC4)OCCO5)c3n2)cc1 | 9.3 nM (active)
C[C@H](NC(=O)C(C#N)=Cc1cccc(Br)n1)c1ccccc1 | 2350 nM (active)
Cn1c(Nc2ccc(C(F)(F)F)cc2)nc2cc(Oc3ccnc(-c4ncc(C(F)(F)F)[nH]4)c3)ccc21 | 6620 nM (active)
CCC(C)CCCCC(=O)N[C@@H](CCN)C(=O)NC(C(=O)N[C@H](CCN)C(=O)N[C@@H]1CCNC(=O)C([C@@H](C)O)NC(=O)[C@@H](CCN)NC(=O)[C@@H](CCN)NC(=O)[C@@H](CC(C)C)NC(=O)[C@H](Cc2ccccc2)NC(=O)[C@H](CCN)NC1=O)[C@@H](C)O (stereo partly drawn) ({Octanoyl(6-Me)}-[Dab][ξThr(3R)][dDab][dDab][Dab]F[dL][dDab][dDab][ξThr(3R)]; lactam 4-C) | inactive
C=CC(=O)Nc1cc(NC(=O)c2ccc(C)c(NC(=O)c3ccno3)c2)cc(C(F)(F)F)c1 | 18700 nM (active)
CC(C)c1cc(C(C)C)c(CC(=O)NS(=O)(=O)Oc2c(C(C)C)cccc2C(C)C)c(C(C)C)c1 | 20900 nM (active)
COC(=O)[C@@H]1[C@H]2C[C@@H]3c4[nH]c5ccccc5c4CCN3C[C@@H]2CC[C@@H]1O | inactive
O=C(C=Cc1ccc(CN(CCO)CCc2c[nH]c3ccccc23)cc1)NO | 83.3 nM (active)
C[C@H](NCc1ccc2c(c1)nc(NC(=O)c1ccc(-c3cn[nH]c3)s1)n2CCc1ccccc1)C(C)(C)C | 590 nM (active)
CON=C(C(=O)N[C@@H]1C(=O)N2C(C(=O)O)=C(Cn3ccc(=N)n3CCO)CS[C@H]12)c1csc(N)n1 | inactive
COc1cc([C@@H]2c3cc4c(cc3[C@H](O)[C@H]3COC(=O)[C@@H]23)OCO4)cc(OC)c1OC | 469 nM (active)
C=C1C(=CC=C2CCC[C@]3(C)[C@@H]([C@H](C)CCCC(C)(C)O)CC[C@@H]23)C[C@@H](O)C[C@@H]1O | 16600 nM (active)
CCCNS(=O)(=O)Nc1ncnc(OCCOc2ncc(Br)cn2)c1-c1ccc(Br)cc1 | inactive
O=C(c1ccc(F)cc1)N1CCC[C@H](c2nc(-c3ccc(F)cc3)no2)C1 | inactive

Compound | Potency
CCOC(=O)[C@@H](N)Cc1ccc(-c2cc(O[C@H](c3ccc(Cl)cc3-n3ccc(C)n3)C(F)(F)F)nc(N)n2)cc1 | 11800 nM (active)
CC(C)C[C@@H](C=O)NC(=O)[C@H](CC(C)C)NC(=O)[C@H](CC(C)C)NC(=O)OCc1ccccc1 (Cbz-Leu-Leu-Leu-aldehyde) | 469 nM (active)
COc1cc(CCc2cc(NC(=O)c3ccc(N4C[C@@H](C)N[C@@H](C)C4)cc3)n[nH]2)cc(OC)c1 | 18700 nM (active)
C[C@H]1O[C@H](O[C@H]2[C@H](O)[C@@H](O)[C@@H](O[C@H]3[C@H](O)[C@@H](O)C(O)O[C@H]3CO)O[C@H]2CO)[C@H](O)[C@@H](O)[C@H]1N[C@H]1C=C(CO)[C@@H](O)[C@H](O)[C@@H]1O (stereo not given in full) | inactive
NC(=O)Nc1sc(-c2ccc(F)cc2)cc1C(N)=O | 13200 nM (active)
CC(C=CC(=O)NO)=C[C@@H](C)C(=O)c1ccc(N(C)C)cc1 | 93.5 nM (active)
Cc1coc2c1C(=O)C(=O)c1c-2ccc2c(C)cccc12 | 9350 nM (active)
N#CC(=C(O)c1ccc(Cl)cc1Cl)c1nc2cc(Cl)ccc2c(=O)[nH]1 | inactive
NC(=O)c1cccc(-c2cccc(OC(=O)NC3CCCCC3)c2)c1 | inactive
Cc1ccc([N+](=O)[O-])cc1S(=O)(=O)N(C)N=Cc1cnc2ccc(Br)cn12 | 8.3 nM (active)
CCn1c(=O)c2c(nc(C=Cc3ccc(OC)c(OC)c3)n2C)n(CC)c1=O | inactive
Cc1cncc2cccc(S(=O)(=O)N3CCCN(C(=O)CN)C[C@@H]3C)c12 | inactive
Cc1c2oc3c(C)ccc(C(=O)NC4C(=O)NC(C(C)C)C(=O)N5CCCC5C(=O)N(C)CC(=O)N(C)C(C(C)C)C(=O)OC4C)c3nc-2c(C(=O)NC2C(=O)NC(C(C)C)C(=O)N3CCCC3C(=O)N(C)CC(=O)N(C)C(C(C)C)C(=O)OC2C)c(N)c1=O (stereo not given) (I: TVP[Sar][NMeV] / II: TVP[Sar][NMeV]; ester I:1-I:C, II:1-II:C; linker I:N-II:N via Actinocin(9to1); configuration not given here) | inactive
C=CCNC1=C2C[C@@H](C)C[C@H](OC)[C@@H](O)[C@@H](C)C=C(C)[C@H](OC(N)=O)[C@@H](OC)C=CC=C(C)C(=O)NC(=CC1=O)C2=O | 264 nM (active)
CC(C)C[C@H](NC(=O)[C@@H](NC(=O)c1cccc(-c2ccccc2)n1)[C@@H](C)O)B(O)O | 29.6 nM (active)
O=C1NCCc2[nH]c(-c3ccncc3)cc21 | 1660 nM (active)
Cn1cc(CNCC2CCN(c3ncc(C(=O)NO)cn3)CC2)c2ccccc21 | 13.2 nM (active)
O=C1NC(O)CCN1[C@@H]1O[C@H](CO)[C@H](O)[C@H]1O (stereo not given in full) | inactive
O=C(O)C(=O)Nc1cccc(C2=NN=N[N]2)c1 | inactive
O=c1[nH]c(=O)n([C@H]2C[C@@H](O)[C@@H](CO)O2)cc1C=CBr | inactive
